In general, inhibition refers to the relative decrease from the control value, in per cent.

Molecules are shown by their SMILES. Hit rate of the full screen: of about 2,300 compounds, about 1,000 (43%) were called active. So high a share suggests a set chosen from earlier hits. The list shows a part of the results. Results with a measured potency or affinity are listed apart. Unmarked numbers belong to inactive results. The rule behind the calls is not given here.

The nature of the assay: modified counter assay using GFP fluorescence, PhoP regulon inhibitor project, dose response (AID 1985). Conditions: S. Typhi, 4 h; series mostly up to 150 µM; inhibition: at the top concentration.
Consider `CCN(CC)S(=O)(=O)c1cc(NC(=O)C2Cc3ccccc3C(=O)O2)ccc1C` (stereo not given), for which the “inhibition” value is -9.8%. Consider `Cc1cccc(N2C(=O)CS/C2=N\NC(=O)c2ccc(Br)cc2)c1C`, for which the “inhibition” value was 31.3%. For the compound `O=C1CSC(=S)N1c1cccnc1`, the “inhibition” value is 28.8%. For the compound `O=C1c2ccc3c4c(ccc(c24)C(=O)N1c1cccc(O)c1)C(=O)N(c1cccc(O)c1)C3=O`, the “inhibition” value was -6.67%.

Consider `Cc1c(C(=O)O)sc(=S)n1-c1ccc(Cl)cc1`, for which the “inhibition” value was -13.2%. For `Cc1nn(C)c(C)c1NC(=O)c1ccc(S(=O)(=O)N(C)C)cc1`, the “inhibition” value was 19.6%. For the compound `COc1ccc(CCNC(=O)Cn2c(=O)n(CC3CCCO3)c(=O)c3ccccc32)cc1OC` (stereo not given), the “inhibition” value was -10.2%. For `O=C(CSCc1ccccc1)Nc1cccc(C(=O)Nc2ccc(C(=O)O)cc2)c1`, the “inhibition” value is 6.57%. `O=C(Nc1ccc(F)cc1)c1ccc2snnc2c1`: the “inhibition” value is -4.49%. Turning to `CC(C)[C@@H](C(=O)NC1CCCC1)N1C(=O)N2CCc3c([nH]c4ccccc34)[C@@]2(C)C1=O`, the “inhibition” value is 2.6%. For the compound `[O-][n+]1onc2c1CCc1[nH]c(-c3ccccc3)nc1-2`, the “inhibition” value is -1.13%. As to `COc1ccc(C(=O)Oc2ccc(/C=N/O)cc2)cc1`, the “inhibition” value was 17.2%. As for `COc1ccc(NC(=O)C(Cc2ccccc2)n2cccc2)cc1` (stereo not given), the figure is 25.1%. `COc1cc(/C=C/C(=O)O)cc2c1OCCO2`: the “inhibition” value was 12.8%.

In the case of `CC(=O)c1cc(O)c2ccccc2c1O`, the “inhibition” value is 24.3%. In the case of `O=C(Cn1c(=O)oc2cc(S(=O)(=O)N3CCCC3)ccc21)N1CCN(c2ccccc2F)CC1`, the “inhibition” value is -11.8%. For `CN1CCCN(S(=O)(=O)c2ccc3c(c2)OCCO3)CC1`, the “inhibition” value was 1.55%.

Take `O=C(Nc1ccc(Cl)cc1)N1CCCN(Cc2ccccc2F)C1`: the “inhibition” value was -17.4%. Next, `CCN1CCN(C(=O)Nc2ccc(Cc3ccc(NC(=O)N4CCN(CC)CC4)cc3)cc2)CC1`: 34.3%; `CCOC(=O)N1CCN(C(=S)NC(=O)c2ccc(Br)cc2)CC1`: -14%. Take `Cc1oc2c(O)c(O)ccc2c(=O)c1-c1ccccc1`: the “inhibition” value is 20%. `CCN(CC)S(=O)(=O)c1ccc(N2CCOCC2)c(C(=O)O)c1`: the “inhibition” value is -15.7%. As for `CCCNC(=O)C1CCN(c2ccc(S(=O)(=O)N3CCOCC3)cc2Cl)CC1`, the figure is -21%; as for `CCCC(=O)N1CCN(c2ccc(NC(=S)NC(=O)c3cccc(C)c3)cc2)CC1`, -14.8%.

As to `CCOc1ccc2nc(NC(=O)C3=NNC(=O)CC3)sc2c1`, the “inhibition” value was 20.6%.

Regarding `Cc1ccccc1Oc1ccc(Oc2ccccc2C)nn1`, the “inhibition” value is -9.97%.

Take `Cc1ccc(NC(=O)CCNC(=O)c2ccccc2)cc1F`: the “inhibition” value is 36.6%. For the compound `CC(=O)c1cccc(NC(=O)CCC2CCCC2)c1`, the “inhibition” value was -0.61%. On to `O=C(c1ccc2c3c(cccc13)CC2)C1CCCN(Cc2ncc[nH]2)C1` (stereo not given), for which the “inhibition” value was 3.47%.

For the compound `COCC1CCCN(Cc2cn[nH]c2-c2cc3ccccc3o2)C1` (stereo not given), the “inhibition” value is 5.13%. Consider `COc1ccccc1NC(=O)CSC1CC(=O)N(c2ccc3c(c2)OCO3)C1=O` (stereo not given), for which the “inhibition” value is 6.29%. As to `NS(=O)(=O)c1ccc(CCNS(=O)(=O)c2cccc(C(=O)O)c2)cc1`, the “inhibition” value is -5.2%. Consider `COc1cccc(C(=O)CC(=O)C(=O)Nc2cc(OC)c(OC)c(OC)c2)c1`, for which the “inhibition” value is 33.4%. For `Cc1ccc(/C=C2\SC(=S)N(c3cccnc3)C2=O)o1`, the “inhibition” value is 22.2%. In the case of `COc1ccc(OC)c(NC(=O)CSc2nnc3ccc(-c4ccncc4)nn23)c1`, the “inhibition” value is 6.79%. For the compound `Cn1c(CN2CCCCC2)nc2cc(NS(=O)(=O)c3ccc(Cl)cc3)ccc21`, the “inhibition” value is -7.16%.

As for `CCOC(=O)C1=C(C)NC(=O)NC1c1ccc(NC(C)=O)cc1` (stereo not given), the “inhibition” value is 5.94%. As for `COC(=O)CNC(=O)c1ccc(=O)oc1`, the figure is 25%. Consider `CN1CCC(=C2c3ccccc3C=Cc3ccccc32)CC1`, for which the “inhibition” value is -15%.

As for `CN1CCN(c2ccc(C(=O)c3cn(-c4ccc(F)c(Cl)c4)nn3)cc2)CC1`, the “inhibition” value was -4.37%. For the compound `CN1CCCN(C(=O)COc2ccc(F)cc2Cl)CC1`, the “inhibition” value is 20.6%. As for `CCn1c(-c2ccncc2)n[nH]c1=S`, the “inhibition” value is 1.46%. Next, `COc1cc(C)c(Cl)cc1S(=O)(=O)n1cnc(C)c1`: -2.41%; `Cn1c(=NC(=O)COc2ccccc2)sc2cccc(F)c21`: -9.19%; `O=[N+]([O-])c1ccc(O)c2ncccc12`: -27.7%. Turning to `C#CC(=O)N(c1cccc(OC)c1)C(C(=O)NC1CCCC1)c1cccs1` (stereo not given), the “inhibition” value was -7.78%. For `CCN(CC)CCSc1nnc2c3ccccc3n(Cc3ccccc3)c2n1`, the “inhibition” value is 14.3%. As to `C=CCn1c(C)cc(C(=O)CSc2n[nH]c(N)n2)c1C`, the “inhibition” value is 6.5%.

For `O=[N+]([O-])c1ccc(N2CCNCC2)cc1NCc1cccnc1`, the “inhibition” value is -17.4%.

In the case of `Cc1nc2scc(C)n2c(=O)c1S(=O)(=O)N1CCN(c2cccc(C(F)(F)F)c2)CC1`, the “inhibition” value was -15.5%. As for `COc1nnc(-c2ccc(N3CCOCC3)c(NC(=O)c3ccc(C)cc3)c2)c2ccccc12`, the “inhibition” value is 6.65%. Turning to `CN(C)CCCN(C(=O)c1cc2cc([N+](=O)[O-])ccc2s1)c1nc2cc3c(cc2s1)OCCO3`, the “inhibition” value is 4.98%. On to `CCSC1=NCN(CCCC(=O)O)CN1`, for which the “inhibition” value was 15%. Consider `COc1cc(C(=O)N/N=C/c2coc3ccccc3c2=O)cc(OC)c1OC`, for which the “inhibition” value was 38.2%. Take `CC(C)C(c1nnnn1Cc1ccccc1)N(CCCO)Cc1cc2cc3c(cc2[nH]c1=O)OCO3` (stereo not given): the “inhibition” value is 31.3%. As for `CC(C)Cc1nc(N2CCOCC2)c(C#N)c2c1COC(C)(C)C2`, the figure is 7.33%. Take `CCNC(=S)N1CCN(CC)CC1`: the “inhibition” value was -3.05%. Take `COc1ccc(OC)c(NC(=O)CCNS(=O)(=O)c2ccc3c(c2)c(=O)n(C)c(=O)n3C)c1`: the “inhibition” value is -17.4%. As for `CCOC(=O)c1[nH]c2ccc(Cl)cc2c1NC(=O)c1nonc1C`, the figure is -6%.

Consider `Cc1ccc(/C=N/NC(=O)Cc2cccn2C)cc1`, for which the “inhibition” value was -7.42%.

Turning to `Cc1cc(Cl)ccc1OCC(=O)N/N=C/c1ccncc1`, the “inhibition” value is 27%. For `NS(=O)(=O)c1cc2c(cc1Cl)NC(Cc1ccccc1)NS2(=O)=O` (stereo not given), the “inhibition” value was 38.7%.

As for `CN(Cc1ccccc1)S(=O)(=O)c1csc(C(N)=O)c1`, the “inhibition” value is 22.6%. As for `Cn1cc(S(=O)(=O)Nc2ccc(OC(F)(F)F)cc2)c(=O)n(C)c1=O`, the figure is 25.2%; as for `CCOc1ccc2ccccc2c1C(=O)N[C@@H]1C(=O)N2[C@@H]1SC(C)(C)[C@@H]2C(=O)O`, -10.7%. For the compound `O=C(c1ccccc1)N1CCN(c2ccc([N+](=O)[O-])c(NCc3ccco3)c2)CC1`, the “inhibition” value is 5.83%. As for `CN(C)C(=O)CSc1nnc(Cc2ccc([N+](=O)[O-])cc2)o1`, the “inhibition” value is -18.1%. Next, `COc1ccc(CCC(=O)NCc2cn3ccccc3n2)cc1`: -11.1%; `CCOC(=O)CSc1nnc2c(n1)C1(C)CCC2C1(C)C` (stereo not given): -14.7%; `O=C(N/N=C/c1ccc(N2CCOCC2)cc1)c1ccc(O)cc1`: 35.5%.

For the compound `CC(C)=CCN1CCN(Cc2nc(-c3ccccc3)cs2)CC1CCO` (stereo not given), the “inhibition” value is 3.84%. `CC1CCCCN1S(=O)(=O)c1ccc(S(=O)(=O)NCCc2ccncc2)cc1` (stereo not given): the “inhibition” value is -8.76%. On to `Brc1ccc2nc(-c3c[nH]c4ccccc34)cn2c1`, for which the “inhibition” value is 17%. With `Cc1cccc(OCC(=O)NNc2c3ccccc3nc3ccccc23)c1`, the “inhibition” value was 18.2%. Regarding `CC1(C)CC(CCNC(=O)c2ccc(-n3cnnn3)cc2)CC(C)(C)N1`, the “inhibition” value is -11.9%. Consider `Cc1cc(=O)n(CC(C)C)c(O)c1C#N`, for which the “inhibition” value is -9.81%. With `Cc1onc(C(=O)/C=C/N(C)C)c1C(=O)Nc1nccs1`, the “inhibition” value was -7.71%. Consider `CCOc1ccccc1-c1cc(-c2ccccc2)nc2c1c(=O)n(C)c(=O)n2C`, for which the “inhibition” value was -4.34%. Next, `C=C(C)COc1ccc2c(C)c(CCC(=O)NC3CC3)c(=O)oc2c1`: 11.8%. For the compound `N#Cc1ccc(-c2ccc(OCC(=O)NCCCN3CCCC3=O)cc2)cc1`, the “inhibition” value was 20.2%. Regarding `CC1(C)CC(=O)C(C(=O)/C=C/NCCc2ccccc2)C(=O)C1`, the “inhibition” value is 24.8%. `CC(C)(C)c1ccc(NC(=O)NCc2ccco2)cc1`: the “inhibition” value was -27.9%. `Cc1ccc(SCc2[nH]nc3c2C(c2cccnc2)C(C#N)=C(N)O3)cc1` (stereo not given): the “inhibition” value is -10.8%. As for `Nc1cc(N2CCOCC2)c(Cl)cc1[N+](=O)[O-]`, the “inhibition” value is 5.58%. Regarding `C=C(C)Cn1c(SCC#N)nc2ccccc2c1=O`, the “inhibition” value is -7.42%.

As for `COc1cccc(CNC23CC4CC(CC(C4)C2)C3)c1OCc1ccccc1`, the “inhibition” value is -24.5%. For `Cc1ccc(NC(=S)NCc2cccs2)cc1`, the “inhibition” value is 2.63%. As for `Cc1ccc(NC(=S)NCc2cccnc2)cc1`, the figure is 33.4%; as for `COc1cccc(CNS(=O)(=O)c2ccc3c(c2)NC(=O)CS3)c1`, -14.7%; as for `CC(c1ccccc1)(c1ccccc1)c1ccncc1`, 3%. Turning to `CC(C)SCc1nc2ccccc2[nH]1`, the “inhibition” value was -25.3%. As for `Nc1cncc(C(=O)O)c1`, the “inhibition” value was 0.69%.

With `C/C(=N\NC(=O)COc1ccccc1[N+](=O)[O-])c1cccs1`, the “inhibition” value is -1.26%. `CCCC(=NCc1ccccc1)C1=C(O)C(C(=O)OC)C(C)(C)CC1=O` (stereo not given): the “inhibition” value is -20.1%. On to `CN1C2=CC=CC=CC2=[N+](C)C12C=CC(=[N+]([O-])[O-])C=C2[N+](=O)[O-]` (stereo not given), for which the “inhibition” value was 5.18%. On to `Cc1cc(Br)cc2cn[nH]c12`, for which the “inhibition” value is -9.69%.

For the compound `O=C(COc1ccc2ccccc2c1)Nc1nccs1`, the “inhibition” value was 15.3%.

In the case of `O=C(Nc1ccccc1)Nc1cccc(Cl)c1`, the “inhibition” value is 29.5%.

On to `O=C(CCl)Nc1nccs1`, for which the “inhibition” value is -39.9%.

Take `CCCN1C(=O)c2ccc(C(=O)Nc3nccs3)cc2C1=O`: the “inhibition” value is -2.62%. Next, `Cc1[nH]c(=O)[nH]c(=O)c1S(=O)(=O)N1CCCC(C(=O)NCc2ccc3c(c2)OCO3)C1` (stereo not given): 6.67%; `COc1ccc(NC(=O)N(CCc2ccccc2)Cc2cc3c(C)cc(C)cc3[nH]c2=O)cc1`: 1.31%. Regarding `CCCOc1ccc(N2C(=O)C3C(C(C)C)NC4(C(=O)c5ccccc5C4=O)C3C2=O)cc1` (stereo not given), the “inhibition” value was -27.7%. On to `COc1ccc(OC)c(S(=O)(=O)N2CCC(C(=O)NCc3ccccc3OC)CC2)c1`, for which the “inhibition” value was 5.13%. With `O=C(NCc1ccccc1)c1ccc(CNc2c(N3CCCC3)c(=O)c2=O)cc1`, the “inhibition” value is 10.7%. As for `Cc1ccc(C(C(=O)NCCc2ccccc2)N(C(=O)c2csnn2)C2CC2)o1` (stereo not given), the “inhibition” value is -9.88%. Turning to `CCC(C)(c1ccc(C(=O)OC)s1)c1ccc(C(=O)OC)s1`, the “inhibition” value is -7.04%. With `CN1C(=O)/C(=C2/C=Cc3ccccc3N2CCCS(=O)(=O)O)SC1=S`, the “inhibition” value was 4.45%. As for `COc1ccccc1-n1c(SCC(=O)O)nnc1-c1ccc(S(=O)(=O)N2CCCCC2)cc1`, the “inhibition” value is -8.39%. Next, `O=C(Nc1ccc(F)cc1)C1CCC(CNc2c(N3CCCCC3)c(=O)c2=O)CC1` (stereo not given): 4.3%; `Oc1ccc(CN2CCN(c3ccccc3)CC2)c2cccnc12`: 15.8%; `Oc1c(CN2CCOCC2)cc(COCc2ccccc2)c2cccnc12`: -18.9%.

On to `Cc1c(C(=O)N2CCN(Cc3ccccc3)CC2)sc2ncnc(N3CCOCC3)c12`, for which the “inhibition” value was 8.11%.

`COc1ccccc1Oc1coc2c(CN3CCN(C)CC3)c(O)ccc2c1=O`: the “inhibition” value is 14.4%. For the compound `CCCC(c1nnnn1Cc1ccc(OC)cc1)N1CCN(c2ccccc2OC)CC1` (stereo not given), the “inhibition” value was -12.5%.

The values are drawn from PubChem BioAssay AID1985 (Southern Research Specialized Biocontainment Screening …, 2009).
